Source: PubChem BioAssay (National Center for Advancing Translational Sciences (NCATS))
PNC inhibitor = perinucleolar compartment assembly inhibition; PC3M PTB-GFP, PNC prevalence imaging, 16 h; hits give low values; 140,000 tested, 3.1% active; activity change (PNC), negative = inhibition, % at 10 µM; AID 2417;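 active = readout at or below -70, meaning at least 70% loss of cells showing the perinucleolar compartment, a nuclear body marking cancer cells; inconclusive = readout between -30 and a set limit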;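 note: plate controls were DMSO wells for no effect and camptothecin positive control wells for full effect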
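Compounds are pinned in duplicate onto adhered PC3M cells stably expressing GFP-tagged PTB and incubated 16 h at 37 C. Cells are then fixed, nuclei stained with Hoechst, and PNC-positive cells counted.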
HPGD block = blocks human HPGD enzyme activity; 150,000 tested, 4.3% active; AID 894; Potency, µM, for inactives: at the highest dose activity change, negative = inhibition, hits mostly inhibitors; purified HPGD, NADH fluorescence kinetic, PGE2 substrate; P15428; note: potency is the fitted concentration of half-maximal effect
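20 nM HPGD preincubated 15 min at room temperature with compound in 50 mM Tris-HCl pH 8, 0.01% Tween 20. Started with 1 mM NAD+ and 30 uM prostaglandin E2; NADH fluorescence (360/450 nm) read 5 times over 30-s intervals, last minus first.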
12-hLO inh = 12-hLO (ALOX12) enzyme inhibition; purified 12-hLO, xylenol orange hydroperoxide absorbance; Potency, µM (series often up to 57.1 µM), inactives show top-dose activity change, negative = inhibition, most hits filed as inhibitors; 150,000 tested, 0.12% active; AID 1452; active = well fitted inhibition curve with a large enough effect; inconclusive = small, poorly fitted or top-dose-only effect; note: potency is the fitted concentration of half-maximal effect; nearly all actives have a fitted effect of over 55% in size
Target sequence (P18054 whole entry, looked up): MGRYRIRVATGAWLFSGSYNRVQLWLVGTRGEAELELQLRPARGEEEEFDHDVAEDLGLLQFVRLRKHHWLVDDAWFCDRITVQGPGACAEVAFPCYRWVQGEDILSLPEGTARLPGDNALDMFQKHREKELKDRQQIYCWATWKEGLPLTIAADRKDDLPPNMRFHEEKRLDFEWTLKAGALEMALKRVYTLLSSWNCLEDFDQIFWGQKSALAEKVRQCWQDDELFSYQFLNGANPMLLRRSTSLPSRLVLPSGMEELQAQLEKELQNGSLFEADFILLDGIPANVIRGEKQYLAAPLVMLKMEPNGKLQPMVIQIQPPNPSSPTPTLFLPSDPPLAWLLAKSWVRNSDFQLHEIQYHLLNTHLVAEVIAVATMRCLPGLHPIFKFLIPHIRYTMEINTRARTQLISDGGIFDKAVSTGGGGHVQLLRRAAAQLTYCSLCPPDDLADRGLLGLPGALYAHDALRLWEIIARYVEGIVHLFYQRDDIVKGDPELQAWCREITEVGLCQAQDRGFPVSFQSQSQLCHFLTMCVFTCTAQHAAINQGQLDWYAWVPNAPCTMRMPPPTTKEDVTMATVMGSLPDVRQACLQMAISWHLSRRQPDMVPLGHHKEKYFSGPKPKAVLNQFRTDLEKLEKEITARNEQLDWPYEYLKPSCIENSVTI
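Xylenol orange chromogenic assay: hydroperoxide from 12hLO oxidises Fe(II), giving red-shifted Fe(III)-XO absorbance. Conditions: 150 nM enzyme, 40 uM arachidonic acid, 25 mM Hepes pH 7.0, 0.01% Triton X-100, 30 min, room temperature.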
ALDH1A1 inh = ALDH1A1 (human) enzyme inhibition; 220,000 tested, 7.3% active; P00352; Purified ALDH1A1, NADH fluorescence, propionaldehyde substrate; Potency, µM (highest dose often 75.3 µM), for inactives: at the top dose activity, negative = inhibition, actives largely listed as inhibitors;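 note: potency is the fitted concentration of half-maximal effect; plate controls were no enzyme wells and a reference inhibitor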
LMNA splice mod = LMNA splicing modulation | HeLa LMNA splicing GFP/RFP minigene ratio, 48 h | Potency, µM (series often up to 46.1 µM), inactives show at the top dose ratio change, negative = inhibition, usual class: inhibitors | 200,000 tested, 0.01% active; active = well fitted inhibition curve with a large enough effect in the signal ratio, with a control signal flat, not every such curve was filed as active; inconclusive = small, poorly fitted or top-dose-only effect, or effect the other way, or a change in a side signal; the % refers to the signal ratio; note: potency is the fitted concentration of half-maximal effect
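Read-out is the ratio of GFP to DsRed2 object intensity, acquired by 488 nm laser-scanning cytometry on HeLa lamin A-EGFP minigene reporter cells. Compound incubation 48 hrs at 37 °C in Opti-MEM with 2% FBS; DMSO 0.5% final.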
Numbers without * were called inactive; ? = inconclusive; · = not tested or not shown; [ ] = dose if it differs, or a comment. Hits are enriched below; roughly 10% of the tested compounds scored in any of these assays. Unless noted, calls come from the whole dose curve; as a rule, active = well fitted inhibition curve with a large enough effect (not every such curve was filed as active); inconclusive = small, poorly fitted or top-dose-only effect, or another doubt; inactive = no such curve, though single readings can be large or run the other way. Unless noted, % is set by controls: 0 for no effect and ±100 for the full control effect.

SMILES | PNC inhibitor | HPGD block | 12-hLO inh | ALDH1A1 inh | LMNA splice mod
CCCn1c(N2CCN(CC(=O)c3c[nH]c4ccccc34)CC2)nc2c1c(=O)[nH]c(=O)n2C | 7 | -17% | -1% | 13µM* | -9%
CCOC(=O)c1c(NC(=O)CSc2cccc[n+]2[O-])sc(C(=O)Nc2ccccc2)c1C | · | · | · | 28µM* | -11%[46 µM]
C[C@@H](c1ccccc1)N1C(=O)[C@H]2[C@H]3[C@H](O)[C@H](O)C/C(=N/OCc4ccccc4)[C@H]3CC[C@@H]2C1=O | · | · | · | 1%[13.5 µM] | ·
Cc1cc(C)cc(N2C(=O)CC(Sc3nnnn3-c3ccccc3)C2=O)c1 (stereo not drawn) | 36 | ? | 5% | 14µM* | 7%
COc1cc(/C=C/C(=O)NC(C)CCc2ccccc2)cc(OC)c1OC (stereo not drawn) | -3 | ? | -3% | ? | ?
CCOc1ccc(NC(=O)CCS(=O)(=O)c2ccc3c(c2)CCCN3C(C)=O)cc1 | -13 | -5% | -2% | 19µM* | 0%
CC(C)CC1CC(=O)OC1(C)C(=O)CSc1nc2ccccc2s1 (stereo not drawn) | 10 | -17% | -2% | 8.9µM* | 0%
Cc1cc(N2CCC(C)CC2)nc(SCC(=O)c2ccccc2)n1 | -119* | -10% | -4% | 14µM* | -1%
COc1ccc(C(C)=O)cc1CSc1nncn1C | · | · | · | -4% | -4%[46 µM]
Oc1ccc(Cl)cc1-c1cc(-c2ccco2)[nH]n1 | 71 | 25µM* | ? | ? | 3%
C#CCNC(=O)C1=C[C@@H](c2coc3ccccc3c2=O)C[C@@H](OCCCCO)O1 | · | · | · | 10µM* | ·
CCNC(=S)Nc1ccc(Cl)c(C(F)(F)F)c1 | -5 | -3% | -5% | 0% | ?
CN(C)c1nc(N)c(C(=O)Nc2cccnc2)nc1Cl | · | ? | -14% | ? | ·
Cc1ccc(NC(=O)CSCc2nc3c(nnn3Cc3ccc(F)cc3)c(=O)[nH]2)c(C)c1 | · | · | · | 7% | ?
CCN(CC)c1ccc(NC(=O)CCS(=O)(=O)c2ccc3c(c2)oc(=O)n3C)c(C)c1 | · | · | · | · | -28%[46 µM]
CCOC(=O)N1CCN(C(=O)c2ccc3c(=O)n(CC4CCCO4)c(=S)[nH]c3c2)CC1 (stereo not drawn) | -13 | -5% | 1% | 14µM* | 17%
COc1ccc(C(=O)Nc2nnc(SCc3cc(=O)c4cc(C)ccc4[nH]3)s2)cc1OC | · | · | · | · | -11%[46 µM]
N=C1C(c2nc3ccccc3[nH]2)=C(O)CN1c1ccc(CC(=O)O)cc1 | -24 | -22% | -3% | 24µM* | 9%
N#Cc1c(NC(=O)c2cccnc2)sc2c1CCC2 | -10 | -2% | -16% | -15% | ?
CCN(CC(=O)Nc1sc2c(c1C#N)CCC(C)C2)Cc1nc2ccccc2c(=O)[nH]1 (stereo not drawn) | · | · | · | 25µM* | ·
Cc1nnc(SCc2ccc(Cl)cc2Cl)[nH]c1=O | ? | 16µM* | 3% | 14% | -17%
CC1(C)Cc2c(sc3ncnc(NNC(=S)NCc4ccccc4)c23)CO1 | -6 | -11% | -21% | 1.4µM* | ?
Cc1c(NS(=O)(=O)c2ccc3c(c2)OCCO3)cccc1-c1nc2cccnc2s1 | ? | -27% | -4% | 16µM* | ?
O=C(O)c1cccc(CN2CCCCC2)c1 | · | -9% | 3%[11.4 µM] | 15%[13.5 µM] | ·
CSc1ccc(S(=O)(=O)Nc2ccc3c(c2)OCCO3)cc1 | 15 | -19% | -5% | 16µM* | ?
SMILES | PNC inhibitor | HPGD block | 12-hLO inh | ALDH1A1 inh | LMNA splice mod
CCn1c(SCC(=O)Nc2sc3c(c2C#N)CCCC3)nnc1-c1ccco1 | 0 | -5% | -2% | 10% | 1%
O=Cc1sc(N2CCOCC2)nc1-c1ccccc1 | · | · | · | 8.9µM* | ·
COCCCN1C(=O)C(=O)/C(=C(/O)c2ccc3c(c2)OCCO3)C1c1ccc(C(=O)OC)cc1 (stereo not drawn) | -5 | -6% | -8% | 1% | 11%
C/C(=N\NC(=O)c1ccncc1)c1ccc2ccccc2c1O | · | -12% | 1%[11.4 µM] | 3%[13.5 µM] | ·
O=C(/C=C/c1ccccc1)NCCSCc1ccccc1Cl | -91* | 10µM* | -1% | 2.2µM* | ?
Oc1ccc2c(ccc3[nH]cnc32)c1 | · | · | · | 1% | ?
CC(=O)Nc1ccccc1-c1nc2ccc(C(=O)N3CCN(c4ccccc4)CC3)cc2[nH]c1=O | 143 | ? | -4% | 28µM* | -5%
COC(=O)C1=C(C)OC(N)=C(C#N)C1c1c(C)nn(-c2ccccc2)c1Cl (stereo not drawn) | 24 | ? | -5% | -7% | -3%
COC(=O)Cn1c(=NC(=O)c2nc3ccccc3s2)sc2cc(S(C)(=O)=O)ccc21 | 6 | ? | 0% | ? | -2%
CC(=O)N1CCc2cc(C(=O)CN3CCN(C(=O)c4ccco4)CC3)ccc21 | ? | -6% | -4% | 11µM* | 14%
C/C(=N\Nc1cccc(C(F)(F)F)c1)c1ccc(O)cc1 | · | · | · | 20µM* | -17%[46 µM]
COc1ccc(C2NC(=O)C(C#N)=C(S)N2c2ccc(C)cc2)cc1OC (stereo not drawn) | · | · | · | 18µM* | ·
O=C(CCCCCNC(=S)Nc1ccccc1)C[N+](=O)[O-] | · | · | · | 3.5µM* | ·
COc1ccc(Nc2ccncc2[N+](=O)[O-])cc1 | · | · | · | -7% | 8%[46 µM]
CC(=O)Oc1ccc(N2C(=O)C3C(C2=O)C2C=CC3C23CC3)cc1[N+](=O)[O-] (stereo not drawn) | · | · | · | 7.9µM* | ·
CC(=O)Nc1sc2c(c1C(N)=O)CCCC2 | 13 | -6% | 2% | 4% | -6%
CC(C)Oc1ccc(NC(=O)Oc2ccccc2)cc1 | 36 | -12% | -3% | ? | ?
Cc1ccc(CCNC(=O)c2cc3n(n2)CCCN(Cc2ccc(C)cc2)C3=O)cc1 | · | · | · | · | -6%[46 µM]
COc1cccc(N2C(=O)N(Cc3ccc(C#N)cc3)c3ccccc3S2(=O)=O)c1 | · | · | · | · | -2%[46 µM]
Cc1cc(C(F)(F)F)nc(SCCN2CCOCC2)c1C#N | · | · | · | 22µM* | ?
c1ccc2cc(-c3cc(-c4cc(-c5ccc6ccccc6c5)on4)no3)ccc2c1 | · | -7% | -5%[11.4 µM] | -2%[13.5 µM] | ·
CC(=O)N1CC=CC1(C)C(=O)NCC1CC1 (stereo not drawn) | · | ? | -2% | ? | ·
Cc1ccc(NC(=S)NCC(C)C)cc1 | -24 | -16% | -5% | 13% | 2%
Cc1ccc(C)c(NC(=O)c2nc(S(C)(=O)=O)ncc2N(Cc2ccc(C(C)(C)C)cc2)Cc2ccco2)c1 | · | · | · | · | 10%[46 µM]
O=C(O)CCSCC(=O)c1ccc2c(c1)OCCO2 | 0 | -7% | -3% | 15µM* | 2%
